High-throughput results from PubChem BioAssay.
Compounds with a hit are over-represented: about 5.7% of the library has one in this group of screens.
TGFb SMAD3 inh: qHTS for Inhibitors of TGF-b; HepG2 CAGA-GFP TGF-b/SMAD3 reporter, GFP fluorescence, 18 h; TGF-beta stimulated, 500 pg/mL final; Potency, µM (top dose mostly 46.1 µM), inactives show at the top dose activity, negative = inhibition, usual class: inhibitors; 410,000 tested, 1.2% active; AID 588855, 2011; also: potency is read from the fitted curve at half-maximal effect; % is scaled to controls: 0 for no effect and ±100 for the full control effect; nearly all actives have a fitted effect of over 65% in size
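Per well, imaged GFP fluorescence of HEPG2 CAGA-GFP cells gives the signal; cells get compound, then TGF-beta (500 pg/mL final), 18 h at 37 degrees C; %Activity versus -TGF-beta and +DMSO controls.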
ATXN2 expr inh: Primary qHTS for Inhibitors of ATXN expression | HEK-293 ATXN2-luciferase reporter, luminescence, 24 h | Potency, µM (series often up to 57 µM), without a hit: at the highest dose activity change, negative = inhibition, most hits filed as inhibitors | 360,000 tested, 0.72% active | AID 1745845, 2022; also: potency is read from the fitted curve at half-maximal effect; % is scaled to controls: 0 for no effect and ±100 for the full control effect; nearly all actives have a fitted effect of over 55% in size
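ATXN2-luciferase reporter cells (luciferase flanked by upstream and downstream ATXN2 gene portions) were treated 24 h at 37 °C with compounds at up to 57 uM. SteadyGlo luminescence gave expression; GF-AFC fluorescence gave viability.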
ATXN viability: Viability Counterscreen for Primary qHTS for Inhibitors of ATXN expression; S2 cells (HEK-293 line with an ATXN2-luciferase reporter) viability, CellTiter-Fluor protease fluorescence, 24 h; Potency, µM (top dose mostly 56.7 µM), most hits filed as cytotoxic; 400,000 tested, 0.49% active; also: potency is read from the fitted curve at half-maximal effect; nearly all actives have a fitted effect of over 40% in size
IL-1B inflam inh: qHTS for Inhibitors of Inflammasome Signaling: IL-1-beta AlphaLISA Primary Screen. THP-1 LPS/ATP IL-1B secretion, AlphaLISA, 16 h; hits give low values. activity change, % at 57.5 µM. 360,000 tested, 4.7% active. AID 743279, 2014; in the data active = activity change below about -50%; inconclusive = mostly about -30% to -49%; also: % is scaled to controls: 0 for no effect and ±100 for the full control effect
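Secreted IL-1B measured by AlphaLISA bead assay after 16 h compound exposure of THP-1 cells; compounds (final up to 57.5 uM) added 1 h before LPS (250 ng/mL) and ATP (1.25 mM) stimulation; lower signal means less secretion.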
HepG2 viability: qHTS for Inhibitors of TGF-b: Cytotox Counterscreen | HepG2 CAGA-GFP viability, ATP luminescence, 18 h | Potency, µM (titrated, usually from 46.1 µM), for inactives: at the top dose activity change, negative = cytotoxicity, usual class: cytotoxic | 410,000 tested, 0.76% active | AID 588856, 2011; also: potency is read from the fitted curve at half-maximal effect
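CellTiter-Glo luminescence gave cytotoxicity after 18 hours at 37 degrees C. The cells were HepG2 CAGA-GFP in 1% FBS DMEM, stimulated with 500 pg/mL TGF-beta after compound addition. %Activity was normalised to no-cell wells (complete cell-killing) and DMSO (no toxicity), and curves were fitted and classified.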
Active calls of the source: *; [ ] = remark or other dose. Unless noted, calls follow the shape of the dose curve; as a rule, active = well fitted curve in the direction sought with a large enough effect; inconclusive = small, poorly fitted or top-dose-only effect, or another doubt; inactive = no such curve, though single readings can be large; an effect the other way counts as inactive or inconclusive.

How did COc1ccccc1CNC(=O)c1cnc2sc(N3CCCCCC3)nn2c1=O do in these assays?
TGFb SMAD3 inh: -21%; HepG2 viability: -34%

What do the screens show for `COc1cc(C(=O)O/N=C2\C=CC(=O)C(C)=C2)cc(OC)c1OC`?
TGFb SMAD3 inh: inconclusive; ATXN2 expr inh: 37%; ATXN viability: inconclusive; IL-1B inflam inh: -72*; HepG2 viability: -108%

How did CS(=O)(=O)c1nc(S(=O)(=O)c2ccc(Cl)cc2)c(NCCN2CCOCC2)s1 do in these assays?
TGFb SMAD3 inh: -1%; ATXN2 expr inh: -4%; ATXN viability: inactive; IL-1B inflam inh: -52*; HepG2 viability: -2%

How did Clc1ccc(-c2ccc(CNCC3CCCO3)o2)cc1 (stereo not drawn) do in these assays?
TGFb SMAD3 inh: -2%; ATXN2 expr inh: -18%; ATXN viability: inactive; IL-1B inflam inh: -77*; HepG2 viability: -40%

Results for CSc1cc(/C=N/O)c(SC)s1 ?
TGFb SMAD3 inh: -7%; ATXN2 expr inh: -15%; ATXN viability: inactive; IL-1B inflam inh: -18; HepG2 viability: 0%

Results for Cc1cc(Br)cn2c(Cc3ccccc3C(F)(F)F)c(-c3ccccc3)nc12 ?
ATXN2 expr inh: 21%; ATXN viability: inactive; IL-1B inflam inh: 43

How did CCOC(=O)c1c(C)n(C)c2cc(OCCN(CC)CC)ccc12 do in these assays?
TGFb SMAD3 inh: -4%; ATXN2 expr inh: -7%; ATXN viability: inactive; IL-1B inflam inh: -55*; HepG2 viability: -24%

How did Cc1ccc(C(=O)CSc2nc3ccccc3o2)cc1 do in these assays?
TGFb SMAD3 inh: -16%; ATXN2 expr inh: 39%; ATXN viability: inactive; IL-1B inflam inh: -54*; HepG2 viability: -3%

How did Cc1ccc(-c2nc(CS(=O)(=O)CC(=O)NCCCN(Cc3ccccc3)C(C)C)c(C)o2)cc1 do in these assays?
TGFb SMAD3 inh: inconclusive; ATXN2 expr inh: -22%; ATXN viability: inactive; IL-1B inflam inh: -4; HepG2 viability: -20%

Results for O=C(Nc1cc(F)ccc1F)N1CCC(CN2CCCC2)CC1 ?
TGFb SMAD3 inh: -4%; HepG2 viability: 2%

How did Cn1cccc1/C=C1\SC(=Nc2ccc(O)cc2)NC1=O do in these assays?
TGFb SMAD3 inh: inconclusive; ATXN viability: inconclusive; IL-1B inflam inh: 132; HepG2 viability: -33%

How did O=C(CN1CCOCC1)N/N=C/c1c(O)ccc2ccccc12 do in these assays?
TGFb SMAD3 inh: -4%; ATXN2 expr inh: 11µM*; ATXN viability: inconclusive; IL-1B inflam inh: 60; HepG2 viability: 0%

Results for O=C(Nc1cccc(C(F)(F)F)c1)Nc1ccc2snnc2c1 ?
TGFb SMAD3 inh: 7.1µM*; ATXN2 expr inh: inconclusive; ATXN viability: inactive; HepG2 viability: -57%

Results for COc1cccc(C(=O)NCCc2csc(-c3ccc(Cl)cc3)n2)c1 ?
TGFb SMAD3 inh: 13µM*; ATXN2 expr inh: inconclusive; ATXN viability: inconclusive; HepG2 viability: -28%

How did CCn1c(N2CCN(S(=O)(=O)c3ccc(Cl)cc3)CC2)nc2ccccc21 do in these assays?
TGFb SMAD3 inh: inconclusive; ATXN2 expr inh: -31%; ATXN viability: inactive; IL-1B inflam inh: -87*; HepG2 viability: 2%

What do the screens show for `O=C(Cn1ncc(Cl)c(Cl)c1=O)c1ccc(Cl)cc1`?
TGFb SMAD3 inh: inconclusive; ATXN2 expr inh: inconclusive; ATXN viability: inconclusive; IL-1B inflam inh: -68*; HepG2 viability: 18µM*

How did CCOC(=O)C1(Cc2ccccc2Cl)CCN(Cc2csc(C(C)=O)c2)CC1 do in these assays?
TGFb SMAD3 inh: 6%; ATXN2 expr inh: -18%; ATXN viability: inactive; IL-1B inflam inh: -65*; HepG2 viability: -15%

What do the screens show for `CC(C)(C)n1ncc2c(=O)n(Cc3ccc(SC(=O)O)cc3Cl)cnc21`?
TGFb SMAD3 inh: -15%; HepG2 viability: -10%

Results for CC(=O)OCCNc1cc(SCc2ccco2)c2nonc2c1[N+](=O)[O-] ?
TGFb SMAD3 inh: inconclusive; ATXN2 expr inh: inconclusive; ATXN viability: inconclusive; IL-1B inflam inh: -52*; HepG2 viability: -58%

Results for CCc1ccc2nc(NC(=O)C3CSC4(C)CCC(=O)N34)sc2c1 (stereo not drawn) ?
TGFb SMAD3 inh: -10%; ATXN2 expr inh: 52%; ATXN viability: inactive; IL-1B inflam inh: -55*; HepG2 viability: 4%

Results for C(=C\c1nccc2c1[nH]c1ccccc12)/c1ccccc1 ?
TGFb SMAD3 inh: inconclusive; IL-1B inflam inh: -2; HepG2 viability: 20µM*

Results for CC(C)c1ccc(N2C(=O)CSC23C(=O)N(C)c2ccccc23)cc1 (stereo not drawn) ?
TGFb SMAD3 inh: 39%; ATXN2 expr inh: 5%; ATXN viability: inactive; HepG2 viability: -7%

Results for COc1cccc(CN2Cc3cccc4c3[C@H](C=CC4)CC2=O)c1 ?
TGFb SMAD3 inh: -24%; HepG2 viability: -1%

How did Cc1cc(=O)n(CC(=O)N2CCCCC2)c2c1c(C)nn2C do in these assays?
TGFb SMAD3 inh: -16%; ATXN2 expr inh: 3%; ATXN viability: inactive; HepG2 viability: -9%

Results for COC(=O)c1ccccc1-c1cc(C)cc2c1OC(CNC(=O)c1cc(C)on1)C2 (stereo not drawn) ?
ATXN viability: inactive

What do the screens show for `CN(C)c1ccc(CNC(=O)c2cccc(NC(=O)N3CCSc4ncccc43)c2)cc1`?
TGFb SMAD3 inh: -8%; HepG2 viability: -8%

Results for Cc1cccc(C)c1-n1ncc(C(=O)Nc2ccc3c(c2)OCCO3)c1C1CCN(C(=O)OC(C)(C)C)CC1 ?
TGFb SMAD3 inh: 4%; ATXN2 expr inh: 3%; ATXN viability: inactive; HepG2 viability: -35%

Results for C=CC[C@@H](CC(=O)N[C@H](CO)Cc1ccccc1)C(=O)N[C@@H](COC(=O)[C@H](CC=C)CC(=O)OC(C)(C)C)Cc1ccccc1 ?
TGFb SMAD3 inh: -17%; ATXN2 expr inh: -21%; ATXN viability: inconclusive; IL-1B inflam inh: -17; HepG2 viability: -25%

How did COc1cc(NC(=O)CN(C)S(=O)(=O)c2ccc3[nH]c4c(c3c2)CCCC4)cc(OC)c1OC do in these assays?
TGFb SMAD3 inh: inconclusive; ATXN2 expr inh: -20%; ATXN viability: inconclusive; HepG2 viability: -25%

What do the screens show for `CCOc1ccc(CCN2C(=O)C(=O)N([C@@H](CC(C)C)CN3CCC[C@H]3CN3C(=O)C(=O)NC[C@@H]3CC(C)C)C[C@@H]2CC(C)C)cc1`?
ATXN2 expr inh: -8%; ATXN viability: inconclusive; IL-1B inflam inh: -28

What do the screens show for `COc1ccccc1CNc1nc(Nc2cccc(-c3cnco3)c2)c2sccc2n1`?
TGFb SMAD3 inh: inconclusive; ATXN2 expr inh: 0%; ATXN viability: 20µM*; HepG2 viability: -72%
